Screens as filed in PubChem BioAssay.
These entries were drawn from the full list.
aSyn UTR act: Activators working through SNCA 5'UTR binding (MLPCN); alpha-synuclein 5'UTR reporter, activators screen; AID 1814; 300,000 compounds, 7.1% hits; activity score, % (tested at 7.5 µM), hits read low; in the data active = activity score below about -60%
* hit, by the source's call.

SMILES	aSyn UTR act
Cc1csc(NC(=O)c2cc3c(s2)CCCCC3)n1	91.9
Cc1cc2ncc(-c3ccc(Cl)cc3)c(N)n2n1	-116.8*
O=C(NC(=S)Nc1ccc(Br)cn1)c1cccs1	-172.5*
O=C(COc1ccc([N+](=O)[O-])cc1)Nc1nc(-c2ccccn2)cs1	56.9
CCn1c2ccccc2c2cc(CNCc3ccc(OC)cc3OC)ccc21	62.6
Cc1cccc(-n2ncc3c(NCc4ccccn4)ncnc32)c1	-113.1*
COC(=O)c1ccc2nc(NC(=O)C3CCCCC3)sc2c1	-104.9*
COc1cc(C)ccc1OCc1cc(C(=O)N2CCN(C3CCCCC3)CC2)no1	-99.0*
Cc1nc(N)sc1-c1csc(Nc2ncccn2)n1	-136.5*
Cc1ccc(C(=O)/C=C/c2cn(CN3CCN(C)CC3)c3ccccc23)cc1	-231.2*
CCc1cccc(NC(=O)Nc2cccs2)c1	-243.5*
CC(=O)Nc1cccc(NC(=O)CSc2ncc(-c3ccccc3)[nH]2)c1	-80.1*
COc1cccc(/C=C/c2ccc3cccc(O)c3n2)c1OC	-73.5*
COC(=O)c1ccc2c(c1)C(=O)/C(=C/c1ccc(O)cc1)O2	-118.2*
CC(C)(C)c1ccc(/C=C2\Oc3cc(O)ccc3C2=O)cc1	-68.7*
Cc1ccc(C(=O)NC(=S)Nc2cccc3nsnc23)cc1	-100.5*
COc1ncccc1-c1nnn(-c2ccc(Cl)c(Cl)c2)n1	-169.0*
O=C(N/N=C1\CCc2ccccc21)c1ccc(O)cc1	-75.0*
Cc1ccc(-c2nc3ccccc3s2)cc1S(=O)(=O)N1CCOCC1	-66.0*
Cc1ccc(Nc2nc(/N=C/N(C)C)n[nH]2)cc1C	-79.2*
CN(c1ccc(C(=O)Nc2ccc3c(c2)OCCO3)cc1)S(C)(=O)=O	-149.4*
CC(=O)Nc1cccc(N/C=C(\C=O)c2nc3ccccc3o2)c1	-102.4*
Cc1csc(SCC(=O)c2cc(C)n(Cc3cccs3)c2C)n1	73.0
Cc1cnc(NC(=O)c2cccs2)s1	-82.3*
O=C(Nc1ccc([N+](=O)[O-])cc1)c1ccccc1	-121.6*
SMILES	aSyn UTR act
Fc1ccc2nc(Nc3nc4cc5c(cc4s3)OCCO5)sc2c1	-127.5*
O=C(Nc1ccc(CN2CCOCC2)cc1)c1ccc2ccccc2c1	-181.7*
Nc1ccc(C(=O)N/N=C/c2cn(Cc3cccc(F)c3)c3ccccc23)cc1	69.8
CCOC(=O)C1C(=O)C=C(Nc2ccccc2F)CC1c1ccccc1 (stereo not given)	-113.5*
O=C(O)c1ccc(-c2noc(-c3ccc(F)cc3)n2)cc1	-93.1*
CC1(C)CC(=O)c2cnc(N3CCN(c4ccccc4)CC3)nc2C1	-61.5*
CCCCNC(=O)CCC(=O)Nc1ccc2nc(N3CCCCC3)cc(C)c2c1	-141.2*
CC(C)c1ccc(C(=O)N(c2ccccn2)C(C)c2ccco2)cc1 (stereo not given)	-160.7*
O=C(/C=C/c1ccco1)Nc1ccccc1N1CCCC1	-79.6*
O=C(Nc1ccc(NC(=O)c2ccccc2Br)cc1)c1ccccc1	-84.5*
FC(F)(F)c1nnc2c(Sc3ccccc3)nc3ccccc3n12	-102.7*
O=C(Nc1ccccc1O)c1csc2c1CCCC2	-157.0*
O=C(Nc1nc(-c2ccccn2)cs1)c1cccc(-n2cnnn2)c1	82.7
Brc1ccc(-c2nnc(-c3ccccc3)c(N3CCSCC3)n2)cc1	-85.1*
O=C(Nc1ccc(-c2nc3ccccc3o2)cc1)c1ccc2c(c1)OCO2	-65.8*
CC(=O)Nc1cccc(NC(=O)C(=O)c2cn(CC(=O)N3CCCCC3)c3ccccc23)c1	-121.5*
Cc1ccccc1C(=O)Oc1ccc2ccc(O)cc2c1	-162.2*
O=C(Nc1ccc2c(c1)OCCO2)c1cc2sccc2n1Cc1ccccc1	-102.4*
CCOC(=O)c1ccc2nc(C)c(C)nc2c1	-88.2*
COc1ccc(NC(=O)c2scc(S(=O)(=O)C(C)C)c2N)cc1	-193.1*
CCCn1nnc(NC(=O)c2ccc(Br)cc2)n1	-137.1*
CCc1ccc(-c2nnn(CCC(=O)OC)n2)cc1	77.1
CC(C)(C)NC(=O)CN(C(=O)CNS(=O)(=O)c1ccccc1)c1ccc2c(c1)OCCO2	-86.3*
Cc1cc(NC(=O)c2cncc(Br)c2)ccc1NC(=O)c1cc2ccccc2o1	78.0
Cc1ccc(Sc2cnc3ccccc3n2)cc1	-176.1*
SMILES	aSyn UTR act
CCC(=O)Nc1cc(C)c(NC(=O)c2ccccc2OC)cn1	-70.4*
ONC(=Nc1ccc(Cl)cc1)c1ccc(Cl)cc1	-99.8*
O=c1c2[nH]c3ccc(F)cc3c2ncn1CCC1=CCCCC1	-120.5*
O=S(=O)(c1ccccc1)n1nc(-c2ccccc2)nc1NCc1ccco1	-64.7*
COc1ccc(OC)c(NC(=O)c2cc3sccc3n2C)c1	-93.3*
COC(=O)N/N=C/c1cccc(OCCSc2ccc(Cl)cc2)c1	-82.2*
Cc1ccc(-c2csc(/C(C#N)=C(\O)CCl)n2)cc1	-96.0*
Clc1ccccc1Cn1nnc2c(N3CCOCC3)nc(C3CC3)nc21	54.6
O=c1c(C=NCc2ccccc2)c(NCc2ccccc2)nc2ccccn12	-65.6*
